Source: PubChem BioAssay AID602448 (National Center for Advancing Translational Sciences (NCATS), 2012)
The source made the active and inactive calls.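 How the source made its calls: active means max inhibition of at least 60%; inconclusive means max inhibition above 30% but below 60%; inactive means max inhibition of 30% or less.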

The compounds below were run against Follicle-stimulating hormone receptor (Homo sapiens) (UniProt P23945) (assay: qHTS for antagonists of the Thyroid Stimulation Hormone Receptor: Hit Validation with Follickle Stimulating Hormone Receptor (FSHR)). Conditions: FSHR-expressing cells, cAMP HTRF, antagonist counterscreen; stronger effect = higher value.
Excerpt: The thyroid-stimulating hormone receptor (TSHR) is a member of the 7 trans-membrane-spanning receptor (7TMR) family of cell surface receptors. TSHR-mediated hyperthyroidism is important in thyroid pathology. The development of small molecule antagonists of TSHR may lead to therapeutic approaches for TSHR-mediated hyperthyroidism caused by constitutively activating mutations or stimulating auto-antibodies associated with Graves' disease. Graves' disease is the leading cause of hyperthyroidism and is caused by autoantibodies that stimulate TSHR (TsAbs) causing thyroid growth and unregulated overproduction of thyroid hormones and existing treatments have liabilities (agranulocytosis). In addition, TSHRs are known to be expressed in multiple extrathyroidal tissues including bone, brain, kidney, testis, fat and cells of the immune system but the role of the TSHR in these tissues is not clear. Therefore, TSHR antagonists/inverse agonists could be used as probes of extrathyroidal TSHR function. Finally, TSHR inverse agonists, which are a subclass of antagonists that inhibit agonist-independent (or basal or constitutive) TSHR signaling, could be used to inhibit TSH-independent signaling in patients with recurrent or metastatic thyroid cancer who are receiving thyroid hormone to suppress TSH. In collaboration between scientist from the NCGC and the NIDDK, a miniaturized HTRF high-throughput screen was developed. It's a cell based assay, where an anti cAMP antibody contains a fluorescent cryptate tag (excitation 337 nm; emission 620 nm) and the acceptor is cAMP-d2 (excitation 620 nm; emission 665 nm). When antibody and cAMP-d2 interact and are excited by a 337 nm light, a FRET occurs resulting in emission at 665 nm. The assay is competition between cAMP-d2 and cAMP (from the cell lysate). The homogeneous protocol allows for one step dispense after stimulation that is automation friendly. This is a hit validation assay in a counterscreen using FSHR, a closely related hormone receptor NIH Chemical Genomics Center [NCGC] NIH Molecular Libraries Probe Centers Network [MLPCN] Grant: MH090855 Assay Provider: Marvin Gershengorn, NIDDK
An anti cAMP antibody contains a fluorescent cryptate tag (excitation 337 nm; emission 620 nm) and the acceptor is cAMP-d2 (excitation 620 nm; emission 665 nm). When antibody and cAMP-d2 interact and are excited by a 337 nm light, a FRET occurs resulting in emission at 665 nm. The assay is competition between cAMP-d2 and cAMP (from the cell lysate). The homogeneous protocol allows for one step dispense after stimulation that is automation friendly.

Sequence of Follicle-stimulating hormone receptor (Homo sapiens) (P23945 whole entry, looked up): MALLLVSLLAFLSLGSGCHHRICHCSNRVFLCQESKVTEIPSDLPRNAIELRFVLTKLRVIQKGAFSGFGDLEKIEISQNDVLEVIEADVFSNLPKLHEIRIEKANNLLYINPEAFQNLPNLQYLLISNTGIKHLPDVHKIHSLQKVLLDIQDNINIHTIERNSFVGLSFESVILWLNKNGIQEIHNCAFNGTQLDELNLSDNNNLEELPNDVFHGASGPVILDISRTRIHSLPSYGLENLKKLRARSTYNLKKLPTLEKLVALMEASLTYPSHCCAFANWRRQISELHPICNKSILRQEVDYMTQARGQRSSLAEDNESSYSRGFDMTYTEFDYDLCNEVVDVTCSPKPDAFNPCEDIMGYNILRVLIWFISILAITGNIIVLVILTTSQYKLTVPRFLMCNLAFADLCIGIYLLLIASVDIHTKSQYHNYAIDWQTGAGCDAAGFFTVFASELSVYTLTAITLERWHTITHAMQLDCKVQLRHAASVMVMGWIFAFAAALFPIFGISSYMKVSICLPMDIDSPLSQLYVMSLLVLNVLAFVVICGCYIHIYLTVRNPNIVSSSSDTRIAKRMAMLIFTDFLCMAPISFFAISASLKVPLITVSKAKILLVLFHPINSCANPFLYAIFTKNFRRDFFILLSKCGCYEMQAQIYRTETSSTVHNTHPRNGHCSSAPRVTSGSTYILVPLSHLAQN

| SMILES | max inhibition |
| --- | --- |
| COc1ccc(-c2csc(/C(C#N)=C\c3ccc(O)c([N+](=O)[O-])c3)n2)cc1OC | 87.2% (active) |
| O=C1/C(=C\c2cc([N+](=O)[O-])ccc2O)SC(=S)N1Cc1ccc(Cl)cc1 | 94.2% (active) |
| O=c1cc(C(F)(F)F)[nH]c2c(C(F)(F)F)cccc12 | 82.4% (active) |
| COc1ccc(OCC(=O)NC(=S)Nc2ccc(N3CCOCC3)c(Cl)c2)cc1 | 87.6% (active) |
| CC(=O)Oc1c(C)cc(Cl)cc1C(=O)Nc1ccc([N+](=O)[O-])cc1Cl | 63.6% (active) |
| O=C(COc1cccc2ccccc12)Nc1ccc(Cl)cc1C(=O)O | 62.5% (active) |
| Cc1ccc(-n2[nH]c(C)c(/C=N/Nc3ccc([N+](=O)[O-])cc3[N+](=O)[O-])c2=O)cc1C | 81.1% (active) |
| CCC(=O)OCCNc1cc(Sc2nccn2C)c2nonc2c1[N+](=O)[O-] | 20% |
